Consider 14 molecules from PubChem BioAssay (NCATS).

Experiment [1] can be described thus: Cell Viability - LYMP2-012 (AID 982).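 Further: cellular ATP by luciferase luminescence where a drop means cytotoxicity; cells exposed to compound for one day before reading; 0% = DMSO only and full loss = 92 µM tetraoctylammonium bromide; nearly all actives have a fitted effect of over 55% in size.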
Experiment [2] in a line: Cell Viability - LYMP2-014 (AID 983).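 Further: plate controls were DMSO only for no effect and 92 µM tetraoctylammonium bromide for full effect; nearly all actives have a fitted effect of over 50% in size.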 A digest of the protocol: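 Decrease in intracellular ATP after 24 hr treatment at 37 C, measured by luciferase luminescence, indicated cytotoxicity. Concentration-response data were fitted with the standard Hill equation to give AC50.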
Experiment [3] is described as follows: Cell Viability - LYMP2-016 (AID 984).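 Further: cells exposed to compound for 24 hours at 37 °C; on the % scale 0 is the no-effect control and ±100 the full control effect; nearly all actives have a fitted effect of over 55% in size.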 A digest of the protocol:
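Cytotoxicity was scored by luminescent ATP content (CellTiter-Glo) after 24 h compound exposure at 37 C of a human lymphoblastoid line at 2500 cells/well. Concentration-response data were fitted to the Hill equation for AC50.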

The nature of experiment [4]: Cell Viability - LYMP2-018 (AID 985).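 Further: compound exposure lasted 24 hr at 37 °C; plate controls were DMSO only for no effect and tetraoctylammonium bromide at 92 µM for full effect; nearly all actives have a fitted effect of over 50% in size.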 A digest of the protocol:
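Acute cytotoxicity is scored as a concentration-dependent drop in intracellular ATP after 24 hr exposure of the lymphoblastoid line in complete culture medium, measured by luciferase luminescence. Potency is expressed as AC50 from Hill modelling.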

A short description of experiment [5]: Cell Viability - LYMP2-020 (AID 986).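 Further: plate controls were DMSO only for no effect and tetraoctylammonium bromide at 92 µM for full effect; nearly all actives have a fitted effect of over 55% in size.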 A digest of the protocol: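 Acute cytotoxicity in a human lymphoblastoid line is scored as a concentration-dependent fall in cellular ATP after 24 hr at 37 C in complete medium. The positive control is tetraoctylammonium bromide, and potency is given as Hill-fit AC50.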
The nature of experiment [6]: Cell Viability - LYMP2-022 (AID 987).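 Further: cells exposed to compound for 24 hr; 0% = DMSO alone and full effect = tetraoctylammonium bromide at 92 µM; nearly all actives have a fitted effect of over 55% in size.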 The essentials:
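Acute toxicity in a human lymphoblastoid line is scored as decreased intracellular ATP after 24 hr compound treatment at 37 C. ATP is measured by CellTiter-Glo luminescence; curves are fitted with the Hill equation to give AC50.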

The nature of experiment [7]: Cell Viability - LYMP2-024 (AID 988).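 Further: cells exposed to compound for 24 hr at 37 °C; plate controls were DMSO only for no effect and 92 µM tetraoctylammonium bromide for full effect; nearly all actives have a fitted effect of over 60% in size.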 The essentials:
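Acute toxicity is measured as concentration-dependent loss of intracellular ATP in a human lymphoblastoid line treated 24 hours at 37 C. Luciferase luminescence quantifies ATP; AC50 values come from standard Hill-equation modelling.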

Experiment [8] can be described thus: Cell Viability - LYMP2-026 (AID 989). Further: on the % scale 0 is the no-effect control and ±100 the full control effect; nearly all actives have a fitted effect of over 50% in size. The essentials: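 Concentration-dependent loss of intracellular ATP in human lymphoblastoid cells after 24 hr at 37 C, quantified by luciferase luminescence. AC50 derived from standard Hill equation.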
Experiment [9] in a line: Cell Viability - LYMP1-002 - Assay at 24 hr (AID 993). Further: on the % scale 0 is the no-effect control and ±100 the full control effect. The essentials:
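qHTS, LYMP1-002 lymphoblastoid, 24 h cpd, 37 C, CellTiter-Glo ATP luminescence; AC50 via Hill eq.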

Experiment [10] is described as follows: qHTS Assay for Lipid Storage Modulators (AID 1519; calls by dose curve; on activity change, negative = inhibition: on the % scale 0 is the no-effect control and ±100 the full control effect). To be noted: Drosophila S3 cells, BODIPY lipid droplet/cell ratio, laser cytometry, cells loaded with oleic acid. The essentials: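 Cells seeded at 5,000 per well were treated with compounds over a concentration series and loaded with oleic acid (400 uM, as added). Lipid droplet fluorescence (488 nm excitation, 500-530 nm channel) was read by laser-scanning cytometry and normalized to 20 uM Triacsin C.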
(In general: Quantitative high-throughput screening tests each substance at several concentrations.)

A short description of experiment [11]: Counterscreen for APE1 Inhibitors: Fluorescent Dye Displacement Validation Assay (AID 1707).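 Further: plate controls were ThO with dsDNA and no compound for no effect and ThO without dsDNA for full effect.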 The essentials:
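Thiazole Orange displacement from dsDNA: 250 nM ThO with 50 nM TAMRA-labelled abasic-site (tetrahydrofuran) duplex in 50 mM Tris-HCl pH7.5, 50mM NaCl, 2 mM MgCl2, 0.01% Tween-20. Loss of endpoint fluorescence (ex 480 nm, em 540 nm) flags DNA binders.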
On the technique in general: Counterscreens check selectivity or assay interference.

Experiment [12] can be described thus: qHTS for differential inhibitors of proliferation of Plasmodium falciparum line 7G8 (AID 1815).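 Further: parasite growth measured after three days of incubation.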 Further: potency means the concentration at half of the fitted maximal effect.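 On activity change, negative = inhibition: plate controls were vehicle wells for no effect and reference inhibitor wells for full effect.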
Experiment [13] is described as follows: qHTS for differential inhibitors of proliferation of Plasmodium falciparum line 3D7 (AID 1876).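 Further: parasite growth measured after three days of culture; 0% = vehicle wells and -100% = reference inhibitor wells.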
The target of experiment [14] is Alpha-galactosidase A (Homo sapiens) (UniProt P06280). Put plainly: Counterscreen for Glucocerebrosidase Inhibitors: qHTS Assay for Human alpha-Galactosidase at pH 4.5 (AID 992). Further: 0% is about no effect. A digest of the protocol:
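Enzyme at 2 nM final was combined with compound (0.7 nM to 77 uM) and 80 uM 4-methylumbelliferyl alpha-D-galactopyranoside in 50 mM citric acid, 0.005% Tween-20, pH 4.5. After 20 min at room temperature, fluorescence was read (Ex 365/Em 440 nm); AC50 came from Hill fits.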

Experiment [15] has as its target alpha-glucosidase (Oryza sativa, rice) (UniProt Q653V4). Briefly: Counterscreen for Glucocerebrosidase Inhibitors: qHTS Assay for Rice alpha-Glucosidase at pH 5.0 (AID 997).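 Further: 0% = full activity with enzyme and -100% = basal without enzyme.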 A digest of the protocol: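 Rice alpha-glucosidase (4 nM final) with 400 uM 4-methylumbelliferyl-alpha-D-glucopyranoside in citrate buffer pH 5.0, 20 min at room temperature, stopped at pH 10; fluorescence 365/440 nm, compounds 0.7 nM–77 uM, AC50 from Hill fits.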

Experiment [16] has as its target DNA repair nuclease/redox regulator APEX1 (Homo sapiens) (UniProt P27695). Briefly: qHTS Validation Assay for Inhibitors of the Human Apurinic/apyrimidinic Endonuclease 1 (APE1) (AID 1705;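 further: TAMRA fluorescence gain over two minutes as APE1 cuts a quenched THF abasic duplex; on the % scale 0 is the no-effect control and ±100 the full control effect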). The essentials:
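Activity read as rising fluorescence (598 nm emission, 525 nm excitation) from incision of a TAMRA/BHQ-2 duplex carrying a THF abasic site (50 nM). Compound and enzyme sat 15 min at RT before substrate start; signal change between first and third 60-s reads.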

Experiment [17] in a line: qHTS for differential inhibitors of proliferation of Plasmodium falciparum line D10 (AID 1877).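 Further: parasites grown with compound for 72 h before DNA staining; plate controls were vehicle wells for no effect and reference inhibitor wells for full effect.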
For experiment [18], the target named is Endonuclease 4 (Escherichia coli (strain K12)) (UniProt P0A6C1). Briefly: Counterscreen for APE1 Inhibitors: qHTS Validation Assay for Inhibitors of Endonuclease IV (AID 1708). Further: on the % scale 0 is the no-effect control and ±100 the full control effect. The essentials: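 Cleavage of a quenched abasic-site DNA duplex (50 nM, 5'-TAMRA, 3'-BHQ-2) by 2 nM enzyme is followed as fluorescence increase. Compounds are preincubated with enzyme 15 min at room temperature before substrate addition.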

Where [19] appears, read: measured here: cell count channel max response.
Where [20] appears, read: measured here: lipid channel max response.

Molecules are shown by their SMILES. “And” between values parts separate entries of the source, which are not always exact repeats. Equal values may be shown once. Results filed as inconclusive are left out. The source made the active and inactive calls. Unless noted, the call rests on the fitted dose curve; in most records, active means well fitted curve in the direction sought with a large enough effect; inconclusive means small, poorly fitted or top-dose-only effect, or another doubt; inactive means no such curve, though single readings can be large; an effect the other way counts as inactive or inconclusive.

Sequence of DNA repair nuclease/redox regulator APEX1 (Homo sapiens) (P27695 whole entry, looked up): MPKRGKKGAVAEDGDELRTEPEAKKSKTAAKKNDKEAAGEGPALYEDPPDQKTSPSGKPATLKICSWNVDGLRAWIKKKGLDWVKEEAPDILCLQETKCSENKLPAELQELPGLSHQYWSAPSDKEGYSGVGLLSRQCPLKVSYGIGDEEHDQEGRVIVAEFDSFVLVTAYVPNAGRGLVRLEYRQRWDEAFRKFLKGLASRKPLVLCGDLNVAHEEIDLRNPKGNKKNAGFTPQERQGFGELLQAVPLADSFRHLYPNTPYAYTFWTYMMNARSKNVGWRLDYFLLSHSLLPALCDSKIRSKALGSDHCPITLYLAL
Sequence of Alpha-galactosidase A (Homo sapiens) (P06280 whole entry, looked up): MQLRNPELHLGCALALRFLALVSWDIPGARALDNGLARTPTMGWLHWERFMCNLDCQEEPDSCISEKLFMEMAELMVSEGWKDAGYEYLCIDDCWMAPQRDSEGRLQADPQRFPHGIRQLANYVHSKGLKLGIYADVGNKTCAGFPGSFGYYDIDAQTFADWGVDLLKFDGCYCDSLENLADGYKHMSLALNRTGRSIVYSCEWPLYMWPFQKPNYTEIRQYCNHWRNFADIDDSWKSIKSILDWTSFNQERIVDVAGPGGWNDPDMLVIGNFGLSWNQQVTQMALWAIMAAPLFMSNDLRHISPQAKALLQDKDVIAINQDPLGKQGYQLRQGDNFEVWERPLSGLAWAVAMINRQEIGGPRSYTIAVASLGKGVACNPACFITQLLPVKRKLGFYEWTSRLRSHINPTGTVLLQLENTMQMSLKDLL

Take `Cc1ccnc2c1NC(=O)c1cccnc1N2C1CC1`: the Potency result in experiment [1], in experiment [2], in experiment [3], in [4], in experiment [5] and in [6] was “inactive” throughout. Also, the Potency result in experiment [7], in experiment [8] and in experiment [9] was “inactive” throughout.

Take `CC[C@H](C)C(=O)O[C@H]1C[C@@H](C)C=C2C=C[C@H](C)[C@H](CC[C@@H]3C[C@@H](O)CC(=O)O3)[C@H]21`: the Potency result in experiment [1], in experiment [2], in experiment [3], in experiment [4], in experiment [6] and in experiment [7] was “inactive” in each case. Also, the Potency entry in experiment [8] and in [9] was “inactive” in each case.

Take `Nc1nc(N)c2nc(CNc3ccc(C(=O)NC(CCC(=O)O)C(=O)O)cc3)cnc2n1` (configuration not stated): the activity change, negative = inhibition in experiment [10] (at 57.5 µM (top of the series)) was 6.58% (inactive) and 1.3% (inactive). Moreover, the max response in [10] (setting [19]) was 6.78% and -3.02%; in [10] (setting [20]) it was 18.5% and 0.109%. In addition, the molecule was called inactive in experiment [11]. In addition, the Potency result in experiment [12] and in [13] was “inactive” in each case.

Turning to `CC[C@H](NC(C)C)[C@H](O)c1ccc(O)c2[nH]c(=O)ccc12`, the activity change, negative = inhibition in experiment [10] (at 57.5 µM (top of the series)) was -1.12% (inactive). For the same molecule, the max response in experiment [10] (setting [19]) was -20.9%; in experiment [10] (setting [20]), -21.9%.

As for `O=C(N[C@H](CO)[C@H](O)c1ccc([N+](=O)[O-])cc1)C(Cl)Cl`, the Potency result in experiment [1], in [2], in [3], in experiment [4], in experiment [5] and in experiment [6] was “inactive” throughout. Further, the Potency entry in experiment [7], in experiment [8] and in experiment [9] was “inactive” in each case. For the same molecule, in experiment [10] (at 57.5 µM (top of the series)), the activity change, negative = inhibition was 4.84% (inactive). Moreover, the values for the max response in experiment [10] (setting [19]) and in experiment [10] (setting [20]) were -11.7% and -6.22%, respectively.

Regarding `C[C@]12C=CC(=O)C=C1CC[C@@H]1[C@@H]2C(=O)C[C@@]2(C)[C@H]1CC[C@]2(O)C(=O)CO`, the Potency entry in experiment [1], in experiment [2], in experiment [3], in [4], in experiment [5] and in [6] was “inactive” throughout. Besides, the Potency entry in [7], in experiment [8] and in experiment [9] was “inactive” each time.

As to `Cc1nnc(NS(=O)(=O)c2ccc(N)cc2)s1`, the Potency entry in experiment [1], in experiment [2], in [3], in [4], in [5] and in experiment [6] was “inactive” throughout. The Potency result in experiment [7], in experiment [8] and in experiment [9] was “inactive” each time. Moreover, the activity change, negative = inhibition in experiment [10] (at 25.7 µM (top of the series)) is 0.279% (inactive); in experiment [10] (at 57.5 µM (top of the series)), 7.74% (inactive). Moreover, the max response was -3.37% and -1.8% in experiment [10] (setting [19]); -7.15% and 7.76% in [10] (setting [20]).

In the case of `Nc1ccc(S(=O)(=O)Nc2ccccn2)cc1`, the activity change, negative = inhibition is -0.611% (inactive) in experiment [10] (at 25.7 µM (top of the series)) and 8.46% (inactive) in [10] (at 57.5 µM (top of the series)). The max response in experiment [10] (setting [19]) is -5.02% and 31.9%; in experiment [10] (setting [20]), -4.54% and 46.5%.

Turning to `Cc1ccc(S(=O)(=O)N[C@@H](Cc2ccccc2)C(=O)CCl)cc1`, the outcome in experiment [14], in [15], in experiment [16] and in [11] was inactive. Moreover, the Potency result in experiment [17] was “inactive”.

Turning to `CC(=O)[C@H]1CC[C@H]2[C@@H]3CCC4=CC(=O)CC[C@]4(C)[C@H]3CC[C@]12C`, the call in [14], in experiment [15], in experiment [16], in experiment [11] and in experiment [18] was inactive. The activity change, negative = inhibition in experiment [10] (at 57.5 µM (top of the series)) is 1.11% (inactive). Besides, the max response in experiment [10] (setting [19]) is -15.2%; in experiment [10] (setting [20]), -13.1%.

With `CC(C)(C)NC(=O)[C@H]1CC[C@H]2[C@@H]3CC[C@H]4NC(=O)C=C[C@]4(C)[C@H]3CC[C@]12C`, the call in experiment [14], in [15], in experiment [16], in experiment [11] and in experiment [18] was inactive. Besides, the activity change, negative = inhibition in experiment [10] (at 57.5 µM (top of the series)) was -0.33% (inactive). Also, the max response in experiment [10] (setting [19]) is -43.7%; in experiment [10] (setting [20]) it was -42.5%. Further, the Potency in [12] was 10 µM (active).

For the molecule `CCCOc1ccc(C(=O)OCCN(CC)CC)cc1N`, the activity change, negative = inhibition in experiment [10] (at 25.7 µM (top of the series)) is -0.0947% (inactive). In addition, the max response stood at 10.6% in [10] (setting [19]) and 9.95% in experiment [10] (setting [20]).

Consider `COc1cc(NS(=O)(=O)c2ccc(N)cc2)nc(OC)n1`, for which the activity change, negative = inhibition in [10] (at 25.7 µM (top of the series)) was -1.42% (inactive); in experiment [10] (at 57.5 µM (top of the series)), 14.8% (inactive). The max response in experiment [10] (setting [19]) was -11.2% and 9.08%; in [10] (setting [20]) it was -12.8% and 25.1%.

`COc1cnc(NS(=O)(=O)c2ccc(N)cc2)nc1`: the figures for the activity change, negative = inhibition in experiment [10] (at 25.7 µM (top of the series)) and in [10] (at 57.5 µM (top of the series)) were -0.0044% (inactive) and 4.6% (inactive), respectively. Further, the max response in experiment [10] (setting [19]) was -12.6% and 15.3%; in [10] (setting [20]), -11.3% and 19.8%.
